Results taken from PubChem BioAssay.
Activity calls are given as the source filed them. Unless noted, no rule for the calls is given here.

Columns and labels:
[1] = compounds binding Alexa647 anti-His antibody – biochemical, small-molecule microarray, 635 nm fluorescence, artefact control for SMM control protein annotation, primary screen (AID 1128); conditions: higher = more signal;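 also: score merges feature fluorescence with signal-to-noise for each printed compound spot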
[2] = test system: Human papillomavirus type 1a E7 protein (residues 1-88); assay: HPV1a E7 small-molecule binders, primary screen, biochemical, small-molecule microarray, residues 1-88, 635 nm (AID 1129); conditions: small-molecule microarray binding, fluorescence 635 nm; higher = more signal
[3] = molecular target: Focal adhesion kinase 1 (Homo sapiens) (UniProt Q05397); assay: PTK2 protein binding on printed compound slides – biochemical, small-molecule microarray, 635/667 nm fluorescence, BSA, DTT, primary screen (AID 1130); conditions: 635 nm fluorescence, higher = more signal;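 also: composite of spot emission at 667 nm and signal to noise over triplicate slides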
[4] = test system: Fibrinogen (Alexa647-labelled); assay: Alexa647-fibrinogen binding to printed small molecules – biochemical, small-molecule microarray, 635/667 nm fluorescence, artefact control for SMM control-protein annotation, profiling panel (AID 1131); conditions: fibrinogen-A647 binding fluorescence, higher = more signal;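 also: z-score merges 667 nm fluorescence with per-spot signal-to-noise over triplicate slides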
[5] = molecular target: Follistatin (Homo sapiens) (UniProt P19883); assay: FST protein binding to printed compounds – biochemical, small-molecule microarray, 635/667 nm fluorescence, primary screen (AID 1132); conditions: 635 nm fluorescence, higher = more signal
[6] = molecular target: Fibroblast growth factor 2 (Homo sapiens) (UniProt P09038); assay: basic fibroblast growth factor binding to printed compounds – biochemical, small-molecule microarray, 635/667 nm fluorescence, primary screen (AID 1133); conditions: FGF2, fluorescence 635/667, higher = more signal
[7] = JC-1 mitochondrial potential readout, lung cancer cells – cell-based, A549, JC-1 fluorescence, basal, 24 h, 100 nL, profiling panel (AID 1138); conditions: higher = more signal;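 also: A549 lung adenocarcinoma cells under basal conditions with no added stimulus; test concentration not given here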
Lefty1 = Lefty1 protein binding to printed compounds – biochemical, small-molecule microarray, 635/667 nm fluorescence, primary screen (AID 1139); conditions: fluorescence 635/667, higher = more signal
[8] = test system: wheat germ agglutinin (Triticum aestivum), Alexa647-labelled; assay: Alexa647-WGA lectin binding to printed small molecules – biochemical, small-molecule microarray, 635/667 nm fluorescence, artefact control for SMM control-protein annotation, profiling panel (AID 1140); conditions: WGA-A647 binding, 635 nm fluorescence, higher = more signal;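 also: score merges 667 nm feature emission with signal to noise over triplicate slides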
[9] = molecular target: Luciferin 4-monooxygenase (Photinus pyralis) (UniProt P08659); assay: inhibition of purified Photinus pyralis luciferase – biochemical, luminescence, purified enzyme, 2006 set, primary screen (AID 1141); conditions: purified firefly luciferase, SteadyGlo luminescence, 30 min; higher = more signal, called active from +8 up or from −8 down;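 also: cell-free assay with purified firefly luciferase at 100 ng per well in PBS; test concentration not given here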
[10] = test system: Wnt5a (protein binding on small-molecule microarray); assay: small molecules binding Wnt5a protein – biophysical, small-molecule microarray, 635/667 nm fluorescence, primary screen (AID 1142); conditions: 635 nm fluorescence, higher = more signal;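 also: fluorescence read at 667 nm with signal to noise per printed feature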
[11] = ATP-based viability of Huh7 replicon cells – cell-based, CellTiter-Glo luminescence, basal, 48 h, cytotoxicity control for HCV replication inhibitor project, primary screen (AID 1143); conditions: higher = more signal, called active from +8 up or from −8 down;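 also: Huh7 hepatoma cells carrying a hepatitis C replication reporter with no stimulus; test concentration not given here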
[12] = Pseudomonas biofilm growth suppression – PAO1 strain, BacTiter-Glo luminescence, LB-PBS, primary screen (AID 1144); conditions: P. aeruginosa PAO1 biofilm, 12 h, higher = more signal
[13] = basal CRE-LacZ reporter activity in PC12 – cell-based, unstimulated, primary screen (AID 1145); conditions: no forskolin, luminescence, 4.5 h, higher = more signal, called active from +8 up or from −8 down
[14] = forskolin-driven CRE-LacZ activity in PC12 – cell-based, CRE-LacZ reporter, forskolin-stimulated, primary screen (AID 1146); conditions: luminescence, 4.5 h, higher = more signal, called active from +8 up or from −8 down;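 also: PC12 cells with 6xCRE LacZ reporter stimulated by forskolin 10 µM; beta-galactosidase reporter signal reflecting CREB driven transcription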
[15] = molecular target: Streptavidin (Streptomyces avidinii) (UniProt P22629); assay: compounds binding control protein streptavidin – biophysical, small-molecule microarray, 635/667 nm fluorescence, artefact control for SMM compound annotation, primary screen (AID 1147); conditions: higher = more signal;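 also: signal reflects streptavidin binding to arrayed compounds as a control protein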
[16] = probe aInhba binding on compound microarray – biochemical, small-molecule microarray, 635/667 nm fluorescence, primary screen (AID 1148); conditions: higher = more signal;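 also: score merges 667nm spot fluorescence with signal-to-noise for antibody binding to printed compounds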
Torsin-1A (Homo sapiens) [17] = molecular target: Torsin-1A (Homo sapiens) (UniProt O14656); assay: TOR1A wild-type binding on microarray – cell lysate, small-molecule microarray, lysate, 635/667 nm, primary screen (AID 1149); conditions: COS7 hTOR1A-WT lysate, 635 nm fluorescence, higher = more signal
Torsin-1A (Homo sapiens) [18] = molecular target: Torsin-1A (Homo sapiens) (UniProt O14656); assay: torsin A mutant lysate binding on microarrays – cell lysate, small-molecule microarray, COS7 lysate, 635/667 nm fluorescence, primary screen (AID 1150); conditions: COS7 hTOR1A mutant lysate, 635 nm fluorescence, higher = more signal;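 also: score pools 667 nm emission and signal to noise measuring lysate protein binding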
[19] = test system: Sonic hedgehog protein (Shh); assay: Sonic hedgehog microarray binding compounds – biochemical, small-molecule microarray, 635/667 nm fluorescence, primary screen (AID 1151); conditions: 635 nm fluorescence, higher = more signal;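 also: Shh protein binding to compounds spotted on small-molecule microarray slides; score combines spot fluorescence intensity with signal-to-noise across triplicate slides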

Sequence of Focal adhesion kinase 1 (Homo sapiens) (Q05397 whole entry, looked up): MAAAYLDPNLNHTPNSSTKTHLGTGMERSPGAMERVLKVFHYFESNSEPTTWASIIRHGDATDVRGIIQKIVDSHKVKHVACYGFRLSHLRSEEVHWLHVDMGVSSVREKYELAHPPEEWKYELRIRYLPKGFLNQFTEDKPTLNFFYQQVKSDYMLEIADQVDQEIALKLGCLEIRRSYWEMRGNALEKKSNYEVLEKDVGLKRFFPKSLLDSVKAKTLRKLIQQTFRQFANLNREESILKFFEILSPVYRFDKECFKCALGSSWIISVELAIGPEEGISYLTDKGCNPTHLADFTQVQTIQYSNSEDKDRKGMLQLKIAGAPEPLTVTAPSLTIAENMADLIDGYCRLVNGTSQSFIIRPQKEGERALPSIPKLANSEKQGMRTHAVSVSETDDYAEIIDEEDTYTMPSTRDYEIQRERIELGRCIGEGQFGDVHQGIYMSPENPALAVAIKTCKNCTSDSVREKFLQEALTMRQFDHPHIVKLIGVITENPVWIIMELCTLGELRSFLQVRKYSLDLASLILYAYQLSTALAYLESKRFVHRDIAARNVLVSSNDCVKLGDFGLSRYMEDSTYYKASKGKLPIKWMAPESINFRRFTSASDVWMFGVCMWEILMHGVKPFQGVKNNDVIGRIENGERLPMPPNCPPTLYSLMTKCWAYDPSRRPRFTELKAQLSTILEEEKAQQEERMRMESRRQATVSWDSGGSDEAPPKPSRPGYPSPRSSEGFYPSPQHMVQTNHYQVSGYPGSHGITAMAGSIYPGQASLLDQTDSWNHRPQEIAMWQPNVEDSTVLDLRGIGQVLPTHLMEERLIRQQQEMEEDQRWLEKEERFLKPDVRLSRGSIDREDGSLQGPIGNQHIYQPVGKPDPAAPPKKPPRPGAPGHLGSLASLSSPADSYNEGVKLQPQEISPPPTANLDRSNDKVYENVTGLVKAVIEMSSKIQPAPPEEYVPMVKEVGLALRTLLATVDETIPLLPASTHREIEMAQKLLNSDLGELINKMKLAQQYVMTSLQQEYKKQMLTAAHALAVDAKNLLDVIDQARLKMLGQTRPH
Sequence of Fibroblast growth factor 2 (Homo sapiens) (P09038 whole entry, looked up): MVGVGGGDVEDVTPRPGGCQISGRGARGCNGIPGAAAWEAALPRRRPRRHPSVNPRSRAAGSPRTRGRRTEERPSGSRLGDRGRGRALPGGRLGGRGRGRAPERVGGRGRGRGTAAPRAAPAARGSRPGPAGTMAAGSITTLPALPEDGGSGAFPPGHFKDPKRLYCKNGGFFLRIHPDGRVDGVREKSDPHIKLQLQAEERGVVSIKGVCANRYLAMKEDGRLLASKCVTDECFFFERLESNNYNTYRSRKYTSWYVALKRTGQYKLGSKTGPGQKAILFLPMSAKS
Sequence of Streptavidin (Streptomyces avidinii) (P22629 whole entry, looked up): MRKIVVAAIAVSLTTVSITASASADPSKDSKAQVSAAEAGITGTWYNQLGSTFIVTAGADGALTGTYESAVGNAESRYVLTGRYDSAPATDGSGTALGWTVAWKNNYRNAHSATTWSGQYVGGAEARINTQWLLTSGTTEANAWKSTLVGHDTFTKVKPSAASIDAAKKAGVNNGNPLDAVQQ
Sequence of Luciferin 4-monooxygenase (Photinus pyralis) (P08659 whole entry, looked up): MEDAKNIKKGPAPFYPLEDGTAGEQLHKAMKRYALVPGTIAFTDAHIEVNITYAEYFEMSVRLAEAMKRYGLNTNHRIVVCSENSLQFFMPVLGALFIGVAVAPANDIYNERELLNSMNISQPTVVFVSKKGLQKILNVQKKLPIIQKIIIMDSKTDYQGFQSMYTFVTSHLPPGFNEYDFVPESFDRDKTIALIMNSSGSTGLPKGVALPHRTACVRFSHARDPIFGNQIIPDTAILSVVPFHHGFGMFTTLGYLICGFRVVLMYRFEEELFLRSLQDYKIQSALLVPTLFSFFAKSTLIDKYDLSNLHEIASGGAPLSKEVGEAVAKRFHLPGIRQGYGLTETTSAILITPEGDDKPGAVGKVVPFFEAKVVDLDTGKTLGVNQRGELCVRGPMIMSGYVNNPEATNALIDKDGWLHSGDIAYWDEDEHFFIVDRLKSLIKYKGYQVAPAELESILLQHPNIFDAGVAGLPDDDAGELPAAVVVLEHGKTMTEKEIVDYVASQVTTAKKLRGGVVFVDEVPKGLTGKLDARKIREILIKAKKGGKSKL
Sequence of Follistatin (Homo sapiens) (P19883 whole entry, looked up): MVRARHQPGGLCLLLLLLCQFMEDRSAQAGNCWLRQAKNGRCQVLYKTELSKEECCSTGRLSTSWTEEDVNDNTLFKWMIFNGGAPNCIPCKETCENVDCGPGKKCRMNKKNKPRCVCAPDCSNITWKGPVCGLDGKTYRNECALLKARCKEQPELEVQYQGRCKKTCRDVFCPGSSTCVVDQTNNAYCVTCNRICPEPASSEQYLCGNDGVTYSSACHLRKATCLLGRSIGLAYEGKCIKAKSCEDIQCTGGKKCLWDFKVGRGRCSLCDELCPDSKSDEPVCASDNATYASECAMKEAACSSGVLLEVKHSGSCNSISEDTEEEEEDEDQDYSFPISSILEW
Sequence of Torsin-1A (Homo sapiens) (O14656 whole entry, looked up): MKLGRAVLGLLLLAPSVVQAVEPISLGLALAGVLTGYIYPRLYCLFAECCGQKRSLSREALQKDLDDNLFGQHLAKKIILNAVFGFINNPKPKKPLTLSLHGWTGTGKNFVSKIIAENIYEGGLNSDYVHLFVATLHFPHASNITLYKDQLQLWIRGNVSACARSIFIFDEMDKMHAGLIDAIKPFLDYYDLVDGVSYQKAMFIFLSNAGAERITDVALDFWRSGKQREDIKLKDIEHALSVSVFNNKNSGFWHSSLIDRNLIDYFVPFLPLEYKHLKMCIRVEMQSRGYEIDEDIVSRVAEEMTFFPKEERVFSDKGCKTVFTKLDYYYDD

Compound	composite z-score [1]	composite z-score [2]	composite z-score [3]	composite z-score [4]	composite z-score [5]	composite z-score [6]	z-score [7]	composite z-score (Lefty1)	composite z-score [8]	z-score [9]	composite z-score [10]	z-score [11]	z-score [12]	z-score [13]	z-score [14]	composite z-score [15]	composite z-score [16]	composite z-score (Torsin-1A (Homo sapiens) [17])	composite z-score (Torsin-1A (Homo sapiens) [18])	composite z-score [19]
NC(=O)NCC#Cc1ccc2c(c1)[C@]1(C(=O)N2)[C@H](c2ccc(O)cc2)N2[C@H](c3ccccc3)[C@H](c3ccccc3)OC(=O)[C@H]2[C@@H]1C(=O)NC[C@H](O)c1ccccc1	-0.652	-0.843	-0.126	-1.74	-2.12	-1.11	0.717	-3.02	-1.82	-0.498 (inactive)	-0.579	-0.383 (inactive)	0.502 (inactive)	0.48 (inactive)	-0.334 (inactive)	-1.85	-0.239	-1.19	-1	-1.22
COc1cc(C(O)C2C=CC3C(=O)NC(=O)C3N2Nc2ccc(Cl)cc2Cl)cc(OC)c1OC (stereo not given)	1.32	1.24	0.105	0.866	1.14	-0.0812	0.275	0.286	0.871	-0.0332 (inactive)	0.273	0.127 (inactive)	-0.591 (inactive)	0.622 (inactive)	0.472 (inactive)	1.59	0.115	-0.69	0.81	0.245
O=C1NC(=O)C2C1C=CC(C(O)c1ccc3c(c1)OCO3)N2Nc1ccc(Cl)cc1Cl (stereo not given)	1.24	0.453	0.822	0.0542	0.579	-0.0317	0.512	0.194	0.698	-0.109 (inactive)	-0.002	-0.0416 (inactive)	-0.238 (inactive)	0.0501 (inactive)	-0.329 (inactive)	0.347	0.249	0.0858	-0.446	-0.116
CC1CC/C=C\[C@H]2OC34C=CCN(Cc5ccccc5)C(=O)[C@H]3N(CCO)C(=O)[C@@H]4C2C(=O)O1 (stereo not given in full)	0.364	0.324	-0.106	-0.785	-0.418	-0.43	-0.322	-0.592	-0.162	-0.573 (inactive)	0.478	-0.273 (inactive)	0.836 (inactive)	-0.0778 (inactive)	0.151 (inactive)	-0.492	-0.176	2.37	2.58	-0.218
CCOC(=O)C1=CC[C@@H](c2ccc(N(CC)CC)cc2)N(S(=O)(=O)c2ccc(C)cc2)[C@H]1c1ccc([N+](=O)[O-])cc1	0.479	0.836	0.718	0.403	-0.35	-1.18	1.53	-0.863	0.516	0.719 (inactive)	-0.383	-3.45 (inactive)	0.858 (inactive)	-0.583 (inactive)	0.619 (inactive)	1.08	-0.0332	-1	-0.101	-0.438
C[C@H]1ON(c2ccccc2)[C@@H](c2ccccc2)[C@@H]1C(=O)N1C(=O)OC[C@@H]1c1ccccc1	0.143	0.718	0.784	0.894	1.12	0.986	-0.21	0.5	0.014	0.422 (inactive)	-0.0367	-0.133 (inactive)	0.0377 (inactive)	-0.323 (inactive)	-0.251 (inactive)	0.116	-0.0403	0.151	0.201	0.657
N#Cc1ccc(NN2C(C(O)c3ccco3)C=CC3C(=O)N(c4ccccc4)C(=O)C32)cc1 (stereo not given)	0.716	-0.0085	0.788	0.251	0.552	-0.302	-0.244	-0.231	0.754	-0.72 (inactive)	0.0896	1.34 (inactive)	-0.768 (inactive)	-0.136 (inactive)	0.2 (inactive)	0.252	0.0183	0.135	-0.236	-0.0404
COCCCNC(=O)[C@@]1(C)c2ccccc2C(=O)N(c2ccc(C)cn2)[C@H]1c1ccc(CO)cc1	-0.545	-0.454	-0.193	-1.03	-0.0423	0.204	-0.9	-0.939	0.421	0.522 (inactive)	-0.259	0.616 (inactive)	-0.252 (inactive)	0.0279 (inactive)	0.208 (inactive)	-1.4	-0.202	0.152	-1.17	-0.0308
CCN(CC)c1ccc(N2CC=CC34O[C@@H]5/C=C\CCCOC(=O)C5[C@H]3C(=O)N(CCCCCO)[C@@H]4C2=O)cc1 (stereo not given in full)	-0.617	-1.39	-0.722	-2.57	-0.785	-1.26	0.965	-0.758	-1.19	-0.918 (inactive)	-0.704	-0.119 (inactive)	2.25 (inactive)	0.605 (inactive)	0.417 (inactive)	-1.45	-0.211	-2.51	-1.91	-0.155
COC(=O)[C@@]1(Cc2ccc(OC)cc2)[C@H]2c3cc(C(=O)N(C)C)n(Cc4cc(C)n(C)n4)c3C[C@H]2CN1C(=O)c1ccccc1	1.08	1.29	0.405	-0.842	-0.396	-0.233	-1.14	-0.0189	0.262	1.01 (inactive)	0.982	-0.753 (inactive)	0.329 (inactive)	0.19 (inactive)	2.65 (inactive)	0.462	0.229	0.638	0.67	-0.797
